# Source: PubChem BioAssay (EPA / NIEHS)
# Calls of active or inactive are those of the source. Rule for the calls: active = hit-call score of the fitted dose curve at least 0.9, where 1 is the maximum; inactive = score below 0.9.
# Read-out: Plasminogen activator inhibitor-1 (PAI1), SERPINE1 (gene 5054)
# Assay: BSK_MyoF_PAI1: BioMAP Diversity Plus: MyoF Assay for Plasminogen activator inhibitor-1 (PAI1) Biomarker Activity (AID 2284256);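 for outcome: PAI-1 protein level measured by ELISA in fibroblast cultures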
# Settings: primary human lung fibroblasts
# Procedure, shortened: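 Primary human lung fibroblasts are dosed and incubated 24 h. PAI-1 is then measured by ELISA, while parallel cultures undergo SRB staining for overt cytotoxicity. Increases over DMSO define activity.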
Compound,outcome,AC50
c1ccc2c(c1)[nH]c1ccccc12,inactive,–
CCN1CN(CC)CN(CC)C1,inactive,–
CC/C=C\CCOC(=O)c1ccccc1O,–,31.3 µM (active)
CC(C)[N+](C)(CCOC(=O)C1c2ccccc2Oc2ccccc21)C(C)C,–,0.0398 µM (active)
COC(OC)(C(=O)c1ccccc1)c1ccccc1,inactive,–
Nc1cccc(N)n1,inactive,–
Fc1ccc(Br)cc1,inactive,–
Clc1cc(Cl)c(Cl)c(Cl)c1Cl,–,31.9 µM (active)
O=C1CCCCCCCCCCC1,inactive,–
COc1ccc(C(=O)c2ccccc2)c(O)c1,inactive,–
C=CCCCCCCCCC=O,inactive,–
Cc1c(O)cccc1O,inactive,–
CC/C=C\C/C=C\C/C=C\CCCCCCCC(=O)OC,–,13.7 µM (active)
C=CC(=O)NC(C)(C)C,inactive,–
CCCCCCCCC(CO)CCCCCC (stereo not drawn),inactive,–
O=C1CCCCCCCCCCCN1,inactive,–
C=CC(=O)NCOCCCC,inactive,–
CC=C(C)C=CC=C(C)C,–,0.016 µM (active)
CCNc1nc(NC(C)(C)C)nc(OC)n1,inactive,–
CC1=CC=C(C(C)C)CC1,inactive,–
Oc1ccc(/C=C/c2cc(O)cc(O)c2)cc1,inactive,–
c1ccc2sc(SSN3CCOCC3)nc2c1,–,29.8 µM (active)
CC(C)CCCCCOC(=O)CS,inactive,–
C=CC(=O)OCC(C)OCC(C)OCC(C)OC(=O)C=C (stereo not drawn),–,30.9 µM (active)
CCCCC1C(=O)N(c2ccccc2)N(c2ccccc2)C1=O,inactive,–
CCCCCCCCCCCC(C)=O,inactive,–
CC(C)c1cccc(C(C)C)c1N,inactive,–
C=CC(=O)OCCCCCCOC(=O)C=C,–,34.6 µM (active)
